# Results published in PubChem BioAssay AID485297 (National Center for Advancing Translational Sciences (NCATS), 2010).
# Screen size: about 320,000 compounds; about 9,100 (2.8%) were called active. Where a call stands in place of a potency, no number is given. About 3% were inconclusive and are not listed. Calls follow the shape of the dose curve; as a rule, active = well fitted activation curve with a large enough effect; inconclusive = small, poorly fitted or top-dose-only effect; inactive = no such curve, though single readings can be large or run the other way. This excerpt belongs to a sample that is enriched for actives.
# Test: qHTS Assay for Rab9 Promoter Activators; also: nearly all actives have a fitted effect of over 60% in size
# Settings: Huh7 Rab9 promoter-luciferase reporter, luminescence, 24 h; series mostly up to 9.22 µM
# Outline: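 Cell-based reporter: Huh7 stable for Rab9 promoter-driven luciferase, plated in reduced-serum medium with 10% FBS at 1500 cells/well, compound-treated 24 h at 37 °C, luminescence read after 10 min reagent.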
# Potency is read from the fitted curve at half-maximal effect.
row,Structure (SMILES),Potency
1,CSCCC(NC(=O)c1ccccc1)C(=O)N1CCN(Cc2ccc(Cl)cc2)CC1 (centres undefined),inactive
2,COc1ccc([C@H]2CC(=O)C=C(/C=C/c3ccccc3)C2)cc1,inactive
3,N/C(=N\OC(=O)/C=C/c1ccccc1)c1ccc(Br)cc1,inactive
4,Brc1ccccc1/C=N/Nc1nc2ccccc2o1,2.82 µM (active)
5,C=CCNC(=O)c1ccc(C)c(Br)c1,inactive
6,O=C(OCC(=O)N1CCCC1)c1ccc(Cl)nc1,inactive
7,CC(=O)NCc1ccc(-c2csc(NC(=O)CCCc3nc4ccccc4c(=O)[nH]3)n2)cc1,inactive
8,O=C(C1CC(=O)N(C2CCCC2)C1)N1CCN(c2cccc(C(F)(F)F)c2)CC1 (centres undefined),inactive
9,Cc1ccc(NC(=O)CCC(=O)N2CCC(c3ccccc3)=N2)cc1S(=O)(=O)N1CCCCC1,inactive
10,O=C(O)c1ccc(N=NN2CCOCC2)cc1,inactive
11,O=C(Nc1ccccc1)c1ccc(NC(=O)c2cccs2)cc1,inactive
12,O=C(c1ccc(Cl)cc1)c1cnc(Nc2ccccc2)s1,3.98 µM (active)
13,COCCn1c(C)cc(C2=NNC(=Nc3ccc(F)cc3)SC2)c1C,3.55 µM (active)
14,O=C(O)Cc1sc(-c2ccccc2)nc1-c1cccs1,inactive
15,COC(=O)c1ccc(NC(=O)CSc2nncn2-c2cccnc2)cc1,inactive
16,O=C(Nc1cccc(NC(=O)c2ccc(Br)cc2)c1)c1ccccc1,inactive
17,COc1cc([N+](=O)[O-])ccc1NC(=O)COC(=O)CCOc1ccc(C)cc1,inactive
18,COc1ccc(-c2nn(-c3ccccc3)cc2/C=C\C(=O)Nc2ccc(C(=O)O)cc2)cc1,inactive
19,CC(=O)Nc1cccc(-c2csc(Nc3cccc(C)n3)n2)c1,1.58 µM (active)
20,CN1CCN(S(=O)(=O)c2ccc(NC(=S)NC(=O)C3CC3)cc2)CC1,inactive
21,COc1ccc(CNC(=O)COc2ccccc2C(=O)c2cnn(-c3ccccc3)c2)cc1OC,inactive
22,CS(=O)(=O)N1CCN(c2cccc(Cl)n2)CC1,inactive
23,COc1ccc(/C=N/OCC(=O)N(Cc2ccccc2)c2ccccc2C(=O)O)cc1,inactive

row,Structure (SMILES),Potency
1,Cc1ccc2oc(=O)c3cnn(CC(=O)N(Cc4ccco4)C4CCCCC4)c3c2c1,inactive
2,Cc1ccc(NC(=O)Cn2c(C)csc2=O)cc1,inactive
3,CCOC(=O)CSc1nccc(N(C)C)c1C#N,inactive
4,Cc1ccc(-c2cn(S(=O)(=O)c3cccc([N+](=O)[O-])c3)nc2N)cc1,inactive
5,O=C(OCC(=O)N1CCc2ccccc21)c1ccc([N+](=O)[O-])cc1,inactive
6,O=C(NC1CCCCCC1)C1CCN(C(=O)c2ccc(Cl)cc2)CC1,inactive
7,O=c1c2ccccc2ccc2ccc(P(=O)(O)O)cc12,inactive
8,COc1ccccc1NC(=O)COC(=O)COc1ccccc1F,inactive
9,COc1ccc(/C(C)=N/NC(=O)c2ccc3nc[nH]c3c2)cc1,inactive
10,O=C(CSc1ccccc1)Nc1cccc(S(=O)(=O)N2CCOCC2)c1,inactive
11,O=C(OCc1ccccc1F)c1ccc2c(c1)OCCO2,3.16 µM (active)
12,CC(C)Cc1cc(C(=O)NCCc2ccccc2)no1,3.16 µM (active)
13,Cc1nc(-c2ccc(Cl)cc2)sc1C(=O)CBr,inactive
14,CC(C)(C)C(=O)OCc1nc(-c2ccc(O)c(O)c2)cs1,inactive
15,CC(=O)Nc1cccc(C(=O)OCC(=O)c2ccc3c(c2)OCO3)c1,0.0891 µM (active)
16,COc1ccc2c(c1OC)C(=O)c1ccccc1C2=O,3.98 µM (active)
17,CCOC(=O)CN(C(=O)CN1CCOCC1)c1ccc(Br)cc1,inactive
18,O=C(Nc1cccnc1)c1cc(Cl)ccc1Cl,inactive
19,Cc1ccc(-c2nc(C#N)c(NCCCn3ccnc3)o2)cc1,3.98 µM (active)
20,O=C(c1cc(-c2ccc(F)cc2)on1)N1CCN(c2ccc(F)cc2)CC1,inactive
21,O=C(Nc1ccccc1Cl)c1ccc2nsnc2c1,2.51 µM (active)
22,Cc1ccc2c(c1)C1CN(C)CCC1N2S(=O)(=O)c1cccc(F)c1 (centres undefined),inactive
23,CC(C)C(=O)OCC(=O)Nc1ccc2c(c1)CCC2,inactive

row,Structure (SMILES),Potency
1,CC(C)N(C(=O)CN1CCN(S(=O)(=O)c2ccc(Br)s2)CC1)C(C)C,inactive
2,COC(=O)c1ccc(/C=N/N2C(C)CCCC2C)cc1 (centres undefined),2.24 µM (active)
3,COc1ccc(-c2nc3n(c2Br)CCC3)cc1,2.51 µM (active)
4,Cc1cccc2cc3c(N)c(C(=O)N4CCCc5ccccc54)sc3nc12,inactive
5,Cc1c(NC(=O)CSCc2ccccc2)cccc1C(=O)O,inactive
6,CC(C)CNC(=O)C(=O)Nc1ccc(N(C)C)cc1,3.16 µM (active)
7,O=S(=O)(Nc1ccc(-n2cnnn2)cc1)c1ccc(Cl)cc1,inactive
8,Cc1ccn(CCC(=O)N2c3ccccc3CC2C)n1 (centres undefined),inactive
9,O=C(Nc1ccccc1Cl)O/N=C(/c1ccccc1)c1ccccn1,inactive
10,O=C(NCCCn1ccnc1)c1cc(-c2ccccc2)on1,3.98 µM (active)
11,COc1ccc(/C(C)=N/Nc2cc(C(F)(F)F)ccc2Cl)c(OC)c1,inactive
12,COc1cccc(C(=O)Nc2cccnc2)c1OC,inactive
13,CC(C)(C)c1ccc(/C=C/C(=O)Nc2ncccn2)cc1,3.98 µM (active)
14,O=C(CCNC(=O)c1ccc(Br)cc1)NCC(c1ccco1)N1CCCCC1 (centres undefined),inactive
15,CCOc1ccc(/C=N/Nc2nncc(-c3ccccc3)n2)cc1OC,inactive
16,O=C(Nc1ccc2c(c1)CCC2)c1ccc(Br)s1,1.12 µM (active)
17,O=C(COc1ccccc1O)NC1CCCC1,inactive
18,CN(C(=O)CSc1nnc(C2CC2)n1C)C1CCCc2ccccc21 (centres undefined),inactive
19,COc1ccc(OC)c(/C=C/C(=O)c2ccc3c(c2)OCO3)c1,inactive
20,CC(=NCc1ccco1)C1=C(O)c2ccccc2C1=O,inactive
21,O=C1C=C(c2cccc(Cl)c2)C[C@@H](c2ccc(F)cc2)C1,inactive
22,CCOC(=O)c1ccc(NC(=O)C2CC(=O)N(c3ccc4c(c3)OCCO4)C2)cc1 (centres undefined),inactive
23,O=C(CN1C(=O)c2ccccc2S1(=O)=O)NC1CCCCC1,inactive

row,Structure (SMILES),Potency
1,CC(C)Cc1nnc(NC(=O)CCNC(=O)c2ccccc2Cl)s1,inactive
2,Cc1ccc(S(=O)(=O)N2CCCCC2)cc1NC(=O)[C@@H]1CCCN1C(=O)c1cccs1,inactive
3,CCN1/C(=C/C(=S)Nc2ccccc2)Sc2ccccc21,2.82 µM (active)
4,COC(=O)CSc1nc2ccccc2c(=O)n1Cc1ccccc1,inactive
5,CN(C)c1ccc(-c2nnc(-c3cccnc3)o2)cc1,1.58 µM (active)
6,CC(C)(C)OC(=O)N/N=C/c1ccc(C(=O)O)cc1,inactive
7,COc1ccc(Cl)cc1NC(=O)CN(C)CC(=O)Nc1ccc2c(c1)OCO2,inactive
8,O=C(OCc1cc(=O)n2ccsc2n1)C1(c2ccc(Cl)cc2)CC1,inactive
9,N#Cc1ccc(OCc2nnc(-c3ccc([N+](=O)[O-])cc3)o2)cc1,inactive
10,CN(C)/C=C/C(=O)c1ccccc1F,inactive
11,COc1ccc(/C=N/Nc2nc3ccccc3o2)cc1OC,1 µM (active)
12,CC(=O)c1cccc(S(=O)(=O)N2CCC(n3nnc4cc(F)ccc43)CC2)c1,inactive
13,Cc1sc(NC(=O)c2ccc3ncsc3c2)c(C(N)=O)c1C,1.58 µM (active)
14,CCC(=O)c1ccc(OCC(=O)OCC(=O)N2CCc3ccccc3C2)cc1,inactive
15,COc1cccc(CC(=O)Nc2ccc(-c3csc(C)n3)cc2)c1,inactive
16,Cc1cccc(C)c1NC(=O)C(Cl)C(=O)c1ccccc1 (centres undefined),inactive
17,Cc1ccc(S(=O)(=O)CC(=O)Nc2nnc(C)s2)cc1,inactive
18,COc1ccc(CC2c3cc(OC)c(OC)cc3CC[N+]2(C)CCC(=O)OCCCCCOC(=O)CC[N+]2(C)CCc3cc(OC)c(OC)cc3C2Cc2ccc(OC)c(OC)c2)cc1OC (centres undefined),inactive
19,O=C(Nc1ccnc(-c2ccncc2)n1)c1cccs1,inactive
20,COC(=O)c1ccc(/C=N\n2c(C)nnc2C)cc1,inactive
21,O=C(NCCS(=O)(=O)NCc1ccc(F)cc1)c1ccccc1,inactive
22,CC(=O)Nc1ccc(NC(=O)COc2ccc(-c3ccccc3)cc2)cc1,inactive
23,CCOC(=O)Cn1nnnc1C,inactive

row,Structure (SMILES),Potency
1,CCCN(CCC)CC(O)COc1ccccc1C(=O)Nc1ccccc1 (centres undefined),inactive
2,Cc1[nH]c2ccccc2c1SCC(=O)Nc1nccs1,4.47 µM (active)
3,COc1ccc(NS(=O)(=O)c2ccc(C)c(C(=O)NCC(c3cccs3)N3CCOCC3)c2)cc1 (centres undefined),inactive
4,O=c1oc(-c2ccco2)nc2sc3c(c12)CCCCC3,3.55 µM (active)
5,CC(C)(C)c1csc(NC2=NS(=O)(=O)c3ccccc32)n1,1.26 µM (active)
6,Cc1nonc1NC(=O)c1oc2ccccc2c1C,inactive
7,Cc1c(C(=O)Nc2cccc(-c3nnc4n3CCCCC4)c2)oc2ccccc12,inactive
8,O=C(NNC(=O)c1ccco1)Nc1ccccc1,inactive
9,COc1ccc(N2CCN(C(=O)/C(C#N)=C/c3ccccc3)CC2)cc1,inactive
10,CC(=O)Nc1ccc(C(=O)Nc2nc(-c3cc(C)n(Cc4ccccc4)c3C)cs2)cc1,inactive
11,COc1ccc(C(=O)NCc2ccc(Cl)cc2)cc1S(=O)(=O)N1CCCC1,inactive
12,COc1ccc(OC)c(CN2CCN(C(=O)CNC(=O)c3cc(C)cc(C)c3)CC2)c1,inactive
13,CCOC(=O)N1CCN(Cc2nc(N)nc(Nc3ccc(C)cc3)n2)CC1,inactive
14,Cc1nc(C)c(C(=O)Nc2ccc(C)c(F)c2)o1,inactive
15,CCOc1ncccc1C(=O)OCC(=O)c1c[nH]c2ccccc12,inactive
16,O=C(Nc1ccc2sc3ccccc3c(=O)c2c1)c1ccccc1Cl,2.82 µM (active)
17,CC1Cc2ccccc2N1S(=O)(=O)c1cccc(C(=O)NCC(c2ccco2)N2CCCC2)c1 (centres undefined),inactive
18,Nc1c(N(CCCO)C(=O)C2CCCC2)c(=O)[nH]c(=O)n1Cc1ccccc1,inactive
19,O=C(COC(=O)c1ccncc1)c1ccccc1,inactive
20,CCC(C)N1C(=O)S/C(=C/c2ccc(Sc3nc4ccccc4[nH]3)o2)C1=O (centres undefined),inactive
21,COc1cccc(NC(=O)CN(C)C(=O)c2cc(C3CC3)nn2-c2ccccc2)c1,inactive
22,CC(=NCC1CCCO1)c1c(O)[nH]c(=O)[nH]c1=O (centres undefined),inactive
